Source: PubChem BioAssay (National Center for Advancing Translational Sciences (NCATS))
This is a sample that favours compounds with a hit; in the whole collection about 12% have one here.
JMJD2A Tudor inh: blocks the human JMJD2A Tudor domain. AlphaScreen JMJD2A-Tudor / H3K4me3 peptide binding. Potency, µM (highest dose often 114 µM), for the others: at the top dose activity change, negative = inhibition, most hits filed as inhibitors. 390,000 compounds, 4.4% hits; also: % is scaled to controls: 0 for no effect and ±100 for the full control effect; nearly all actives have a fitted effect of over 50% in size
G9a block: G9a (human) methyltransferase inhibition; Q96KQ7; G9a H3K9 monomethylation, AlphaScreen, 2 h; Potency, µM (series often up to 102 µM), for the others: top-dose activity, negative = inhibition, usual class: inhibitors; 350,000 compounds, 8.8% hits; AID 504332; also: % is scaled to controls: 0 for no effect and ±100 for the full control effect; nearly all actives have a fitted effect of over 75% in size
Target sequence (Q96KQ7 913-1193 limits assumed): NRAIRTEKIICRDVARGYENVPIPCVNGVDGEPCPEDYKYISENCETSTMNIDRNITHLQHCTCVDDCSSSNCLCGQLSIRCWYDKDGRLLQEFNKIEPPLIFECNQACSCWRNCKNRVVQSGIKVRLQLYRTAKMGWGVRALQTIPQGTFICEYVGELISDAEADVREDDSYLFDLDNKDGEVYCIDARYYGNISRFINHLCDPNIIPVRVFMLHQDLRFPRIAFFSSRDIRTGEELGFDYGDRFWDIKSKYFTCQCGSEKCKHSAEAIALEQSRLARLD
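AlphaScreen detection with an anti-monomethyl H3K9 antibody quantified product after a 2 h room-temperature reaction containing 500 nM biotinylated H3K9 peptide, 20 µM SAM and 20 nM enzyme, which had been preincubated 15 min with compound.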
BAZ2B inh: BAZ2B (human) inhibition; Q9UIF8; AlphaScreen BAZ2B-H3K14Ac peptide displacement; Potency, µM (highest dose often 114 µM), without a hit: at the highest dose activity change, negative = inhibition, hits mostly inhibitors; 360,000 compounds, 4.4% hits; AID 504333; also: % is scaled to controls: 0 for no effect and ±100 for the full control effect; nearly all actives have a fitted effect of over 60% in size
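AlphaScreen luminescence quantifies BAZ2B engagement of H3K14Ac peptide; the protein and biotinylated peptide are both at 50 nM final, buffer PBS pH 7.4 with 0.01% Tween-20, all steps at room temperature.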
Sfp PPTase inh: blocks B. subtilis Sfp PPTase activity. Q9F4F7. Biochemical Sfp PPTase activity, qHTS. Potency, µM, for the others: largest response in the series, negative = inhibition, most hits filed as inhibitors. 310,000 compounds, 3.5% hits;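 also: the enzyme is Sfp with the accession as filed and its product quenches rhodamine fluorescence; 0% = enzyme reaction without inhibitor and -100% = no enzyme wells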
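Compounds were incubated with enzyme (final 15 nM) for 15 min at room temperature before substrate addition started the reaction. Fluorescence at 525 nm excitation, 598 nm emission was recorded immediately and after 30 minutes.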
HP1b binding inh: inhibitors of HP1-beta chromodomain binding to methylated histone tails | 390,000 compounds, 0.56% hits | AlphaScreen HP1-beta / biotin-H3K9me3 peptide binding | P83916 | Potency, µM (highest dose often 114 µM), for the others: at the highest dose activity change, negative = inhibition, usual class: inhibitors; also: nearly all actives have a fitted effect of over 70% in size
Target sequence (P83916 whole entry, looked up): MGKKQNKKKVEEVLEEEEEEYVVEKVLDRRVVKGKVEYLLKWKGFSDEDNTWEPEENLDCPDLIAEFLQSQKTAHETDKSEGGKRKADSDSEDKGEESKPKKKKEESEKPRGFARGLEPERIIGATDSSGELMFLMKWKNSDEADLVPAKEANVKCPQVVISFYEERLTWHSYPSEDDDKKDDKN
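HP1-beta protein (50 nM final) preincubated 30 min at room temperature with biotinylated H3(1-18)K9me3 peptide (50 nM) in PBS pH 7.4, 0.01% Tween-20, then compound added for 30 min. AlphaScreen streptavidin donor/nickel chelate acceptor beads (10 ug/mL final), 30 min dark, luminescence read.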
* = called active by the depositor; u = inconclusive; x = no result shown; [ ] = another dose, or the depositor's remark. Calls follow the shape of the dose curve; as a rule, active = well fitted curve in the direction sought with a large enough effect; inconclusive = small, poorly fitted or top-dose-only effect, or another doubt; inactive = no such curve, though single readings can be large; an effect the other way counts as inactive or inconclusive. Potency is read from the fitted curve at half-maximal effect.

SMILES	JMJD2A Tudor inh	G9a block	BAZ2B inh	Sfp PPTase inh	HP1b binding inh
O=C(Cc1cccs1)N(Cc1cccs1)C1(C(=O)NC2CCCCC2)CCCCC1	-4%	u	-3%	4%	75%
COc1cccc(CN2CCN(Cc3cccc(Oc4ccccc4)c3)CC2)c1OC	7.1µM*	4µM*	18µM*	79µM*	u
COc1ccccc1NS(=O)(=O)c1cc(NC(=O)C2CCCC2)ccc1N1CCOCC1	u	8.9µM*	-27%	20µM*	u
O=C(Nc1ccc(F)c(Cl)c1)C1CCCN1S(=O)(=O)c1ccc(F)cc1 (stereo not drawn)	15%	-20%[59 µM]	-2%	x	16%
Cc1ccc(F)cc1NC(=O)CSCc1nc2sc(C)c(C)c2c(=O)[nH]1	-22%	40µM*	-2%	x	12%
COCCNC(=O)/C(C#N)=C/c1ccc(O)cc1	-6%	x	5%	7%	31%
c1cncc(-c2nc(NCC3COc4ccccc4O3)c3ccccc3n2)c1 (stereo not drawn)	22%[11.4 µM]	50µM*	-32%	u	1%
COC(=O)c1cccc(NC(=O)CN2C(=O)c3ccccc3C2=O)c1	-11%	-5%[0.501 µM]	-18%	21%	19%
CCN(CC)C(=O)Cn1cc(S(=O)(=O)CC(=O)Nc2ccc3c(c2)OCCO3)c2ccccc21	4%	56µM*	x	13%	40%
O=C(N/N=C/c1ccc(OCc2ccccc2)cc1)c1cc[n+](Cc2ccccc2)cc1	u	71µM*	-12%	-14%	-2%
Cc1ccc(CN2CCNC(=O)C2CC(=O)N(C)C2CCOCC2)cc1 (stereo not drawn)	-8%	50µM*	3%	6%	40%
C#CCOCCOCCOCCNc1nc(N2CCN(C(=O)[C@H]([C@@H](C)CC)n3cc([C@@H](N)Cc4ccc(O)cc4)nn3)CC2)nc(N2CCN(C(=O)[C@H](Cc3ccc(O)cc3)n3cc([C@@H](N)CC(C)C)nn3)CC2)n1	14µM*	u	56µM*	19%	8%
CCc1ccc(CN2CCSCC2)cc1	2.2µM*	x	u	-13%	u
COc1ccc(NC(=O)Cc2cccc3ccccc23)cc1	-7%	x	u	1%	35%
CCOC(=O)C1(C)/C(=N/Nc2ccccc2OC)C(=O)C(=O)N1c1ccccc1 (stereo not drawn)	25µM*	4.5µM*	40µM*	-23%	40µM*
COc1cc(N2CCCC2)c(OC)cc1/C=C(/C#N)c1ccc(F)cc1	32µM*	1.6µM*	16µM*	u	40µM*
CC1CN(C2CCN(C(=O)c3ccccc3Cl)CC2)CC(C)O1 (stereo not drawn)	35µM*	u	u	-14%	u
Cc1ccccc1C(=O)N1CCN(c2ccc(NC(=S)NC(=O)c3cccs3)cc2)CC1	u	u	u	6%	-6%[57 µM]
Cc1ccc(OCC(=O)Nc2cc(-c3cccc(C)c3)nn2-c2ccccc2)cc1	5%	5%[59 µM]	6%	x	24%[57 µM]
CCCCCCCc1nc2nc(C)c(Br)c(=O)n2[nH]1	28µM*	-48%	-24%	24%	1%
COC(=O)c1ccc(NC(=S)NC2CCCCC2)cc1	-11%	x	-2%	6%	23%
CCOC(=O)c1c(NC(=O)c2ccco2)sc2c1CCCC2	u	7%[59 µM]	x	15%	-13%
CCOc1ccc(CCNC(=O)c2cnccn2)cc1OCC	-6%	16%	-1%	9%	29%
C#CCSc1nnc(CSc2nc3ccccc3s2)n1-c1ccccc1	-20%	u	-7%	-12%	41%
Cn1c(=O)c2ccccc2n(CC(=O)NCCC2=CCCCC2)c1=O	1%	28µM*	0%	-10%	10%
SMILES	JMJD2A Tudor inh	G9a block	BAZ2B inh	Sfp PPTase inh	HP1b binding inh
COc1ccc(N2CCC(CNC(=S)Nc3cccc(OC)c3)C2)cc1 (stereo not drawn)	x	u	16µM*	-9%	x
CCOc1ccccc1-n1c(SCC(N)=O)nnc1-c1ccc(O)cc1	-7%	23%[2.33 µM]	1%	-7%	20%
Cc1ccc(C(C)(O)CS(=O)(=O)Cc2ccccc2)cc1 (stereo not drawn)	-5%	56µM*	-25%	1%	66%
COC(=O)c1ccc(-c2ccco2)n1Cc1nc(-c2ccc(OC)c(OC)c2)oc1C	-35%	u	u	20µM*	-22%
O=C(COC(=O)C1C2CC3OC(=O)C1C3C2)Nc1ccc(F)cc1 (stereo not drawn)	-8%	-6%	-15%	10%	53%
COCCCN1C(=O)C(=O)/C(=C(/O)c2ccc(OC)cc2)C1c1cccc(OC)c1 (stereo not drawn)	-8%	u	-35%	11%	22%
CC(=O)Nc1ccc(OC(=O)c2cc([N+](=O)[O-])ccc2Cl)cc1	-10%	-8%	6%	8%	1%
CSc1nc2ccc3nc(NC(=O)c4ccccc4)sc3c2s1	-25%	11%	-5%	u	67%
CC(C)N1C(=O)/C(=C\c2nc3ccccc3c(=O)[nH]2)c2ccccc21	u	25µM*	32µM*	-14%	u
COc1ccc2[nH]c(=O)c(CN(CCc3ccccc3)Cc3nnnn3CC3CCCO3)cc2c1 (stereo not drawn)	-20%	8.9µM*	-17%	50µM*	13%
S=C(NCCCc1cnc[nH]1)NCCCN(Cc1ccc(Cl)cc1)c1ccc(Br)cc1	4.5µM*	x	x	x	32µM*
CC(Oc1ccccc1)C(=O)N1CCN(c2ccc(N3CCOCC3)nn2)CC1 (stereo not drawn)	-13%	-34%	12%	x	12%
COC(=O)c1scc(C)c1NC(=O)/C=C/C(=O)O	11%	1.8µM*	-4%	13µM*	38%
CCOC(=O)Cn1nnnc1CN(Cc1ccc(OC)cc1)Cc1cc2cc(C)cc(C)c2[nH]c1=O	-21%	22µM*	9%	35µM*	25%
CCN(CC)S(=O)(=O)c1ccc(N(C)C)c(NC(=O)C2CCCC2)c1	-6%[11.4 µM]	11%	-12%	26%	17%
COc1ccc(C(=O)NC(C)c2nnc(SCc3ccc(Cl)c(Cl)c3)n2C)cc1 (stereo not drawn)	-17%	32µM*	u	-9%	0%
COc1ccc(NC(C)=O)cc1NS(=O)(=O)c1cn(C)c(=O)n(C)c1=O	-10%	-9%	79µM*	14%	45%
O=C(COC(=O)/C=C/c1ccccc1[N+](=O)[O-])Nc1ccc(OCc2ccccc2)cc1	6%[57.1 µM]	3%[59 µM]	5%	3%	26%
O=S(=O)(Nc1ccc2cn[nH]c2c1)c1ccc(C(F)(F)F)cc1	-5%	17%[2.33 µM]	4%	x	45%
OCC1(Cc2ccccc2C(F)(F)F)CCN(Cc2ccc3c(c2)CCO3)CC1	-6%	-2%	-6%	2%	28%
CCN(C(=O)Cn1cnc2c(nc3n2CCCCC3)c1=O)c1cccc(Cl)c1	-6%	-5%	-24%	5%	26%
C/C(=N\NS(=O)(=O)c1c(C)cc(C)cc1C)c1ccncc1	-4%	8.9µM*	-4%	-20%	90%
CC(C)(C)OC(=O)CNC(=O)c1nc[nH]c1C(=O)N1CCc2ccccc2C1	-35%	u	-30%	18%	49%
Cc1ccc(CC(=O)Nc2nnc(-c3ccc(F)cc3)o2)c(C)c1	-13%	17%	-31%	16%	14%[57 µM]
